Each structure is given as a SMILES string. Screen size: about 16,000 compounds; about 960 (6%) were called active. Many of the other results were omitted from the sample, so actives are more common in it than they were. A number with no mark means an inactive call.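 The calls were made as follows: active = compound fluorescence over control fluorescence at most 0.8, a quencher, or at least a set upper limit, an enhancer; inactive = ratio between 0.8 and the set upper limit.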

The nature of this test: Cy5 fluorescence quenchers or enhancers, artefact control for HCV NS3 helicase inhibitor project, biochemical, ChemBridge library, Cy5 readout (AID 720488). The note with it: Cy5-dT15 DNA with NS3h, at 100 µM, actives lie on both sides, signal over control mean, under 1 quenches.
As to `CC(=O)OC(OC(C)=O)c1ccc([N+](=O)[O-])s1`, the fluorescence interference ratio was 0.829.
With `CCN1C(=O)/C(=C\c2ccc(OCc3ccccc3Cl)cc2)SC1=S`, the fluorescence interference ratio was 0.997.
For `COc1ccc(N2C(=O)C=CC2=O)c([N+](=O)[O-])c1`, the fluorescence interference ratio is 0.622 (active).
Consider `CCOC(=O)C(C#N)C(=S)Nc1ccccc1` (stereo not drawn), for which the fluorescence interference ratio is 1.02.
As for `C=CCc1ccccc1OCCn1cc(/C=C2/SC(=S)N(CC)C2=O)c2ccccc21`, the figure is 1.05.
Take `Cc1ccc(NCC(O)COc2ccc(OCC(O)CNc3ccc(C)cc3C)cc2)c(C)c1` (stereo not drawn): the fluorescence interference ratio is 1.06.
`CC(C)(C)N1C(=O)NC(=O)C(=Cc2cccs2)C1=O`: the fluorescence interference ratio was 1.01.
As for `O=S(=O)(c1ccc(Br)c2ccccc12)N1CCOCC1`, the fluorescence interference ratio was 0.956.
Consider `COc1ccccc1/C=C1\SC(=S)N(CC(C)C)C1=O`, for which the fluorescence interference ratio is 0.946.
Turning to `Cc1cc(C(=O)Nc2ccccc2C(=O)O)ccc1NC(=O)CC(C)C`, the fluorescence interference ratio was 1.04.
Regarding `CCOC(=O)c1[nH]c(=O)[nH]c1CSc1nccn1C`, the fluorescence interference ratio was 1.03.
In the case of `O=C1c2ccccc2C(=O)c2c1cccc2N1CCN(CCO)CC1`, the fluorescence interference ratio was 1.22 (active).
As to `COc1ccc(N=Cc2sccc2C)c([N+](=O)[O-])c1`, the fluorescence interference ratio was 1.02.
Take `CCOC(=O)c1c(-c2ccc(C)cc2C)csc1NC(=S)NC(=O)c1ccccc1`: the fluorescence interference ratio was 1.21 (active).
`N#Cc1c(N)nc2sc(C(=O)Nc3ccccc3)c(N)c2c1-c1ccco1`: the fluorescence interference ratio was 1.21 (active).
Take `NS(=O)(=O)c1ccc(CNC(=O)c2ccc(Cl)cc2[N+](=O)[O-])cc1`: the fluorescence interference ratio is 0.985.
In the case of `CCN(CC)c1ccc(NC(=O)/C(=C\c2ccccc2)NC(C)=O)cc1` it was 1.28 (active).
As to `CC(=O)Nc1ccc(NC(=S)NC(=O)/C=C/c2ccccc2)cc1`, the fluorescence interference ratio was 1.07.
`COc1cc(C=C2C(=O)NC(=O)NC2=O)ccc1OCCOc1ccc([N+](=O)[O-])cc1`: the fluorescence interference ratio is 0.699 (active).
In the case of `NCCCCNc1ccc([N+](=O)[O-])cc1` it was 0.959; in that of `O=C(NC(=S)Nc1ccc(-c2nc3cc(Cl)ccc3o2)cc1)c1ccco1`, 2.04 (active).
With `Cc1cc(C(N)=O)c(-c2ccccc2)o1`, the fluorescence interference ratio is 1.04.
Regarding `O=C(NC(=S)Nc1ccc2oc(-c3cccnc3)nc2c1)c1ccc(Cl)cc1`, the fluorescence interference ratio is 0.998.
As for `O=C(NCc1cccs1)c1cc2n(n1)C(C(F)(F)F)CC(c1ccc(Cl)c(Cl)c1)N2` (stereo not drawn), the figure is 1.05; as for `O=C(Nc1ccc(Oc2ccccc2)cc1)c1ccco1`, 0.978; as for `COc1ccc2oc(=O)c(C(=O)O)cc2c1`, 1.08.
With `CCOC(=O)C1=C(C)N=c2s/c(=C/c3ccc(C(=O)OC)cc3)c(=O)n2C1c1ccc(OC(C)=O)cc1` (stereo not drawn), the fluorescence interference ratio is 1.07.
Consider `O=C(CSc1nc2ccccc2o1)Nc1ccc2c(c1)OCO2`, for which the fluorescence interference ratio is 0.937.
Turning to `COc1ccc2occ(C(=O)c3ccc(N=C(C)N(C)C)cc3)c2c1`, the fluorescence interference ratio is 1.07.
Regarding `CC(=O)c1cccc(N2C(=O)C3C4C=CC(C5CC45)C3C2=O)c1` (stereo not drawn), the fluorescence interference ratio is 0.66 (active).
Take `COC(=O)C1CC(OCc2ccccc2)C1` (stereo not drawn): the fluorescence interference ratio is 0.97.
As for `O=C(/C=N/O)NCCCNCc1ccccc1`, the figure is 1.03.
For `COc1ccc(NC(=O)C(=O)NCc2ccccn2)c(OC)c1`, the fluorescence interference ratio is 1.03.
As for `Cc1cc(C)c(C(O)=Cc2nc3ccccc3[nH]c2=O)c(C)c1`, the fluorescence interference ratio was 1.05.
Turning to `COC(=O)C1=C(C)N=c2s/c(=C/c3ccccc3OC(C)=O)c(=O)n2C1c1ccc(OC(C)=O)cc1` (stereo not drawn), the fluorescence interference ratio was 0.949.
Regarding `COc1ccc(C2CC(C(F)(F)F)n3nc(C(=O)N4CCN(c5ccc(F)cc5)CC4)c(Cl)c3N2)cc1` (stereo not drawn), the fluorescence interference ratio was 0.951.
Consider `O=[N+]([O-])c1cccc(S(=O)(=O)NCc2ccccn2)c1`, for which the fluorescence interference ratio was 1.05.
Take `CCCCOCP(=O)(c1ccccc1)c1ccccc1`: the fluorescence interference ratio was 1.1.
Take `CN(C(=O)COc1ccc2ccccc2c1)c1ccccc1`: the fluorescence interference ratio was 1.02.
For `CCN(CC)c1ccc(N2C(=O)/C(=C/c3ccc4c(c3)OCO4)SC2=S)cc1`, the fluorescence interference ratio was 1.12.
In the case of `O=C(O)CC1S/C(=N\N=C/c2ccccc2O)N(c2ccc(O)cc2)C1=O` (stereo not drawn), the fluorescence interference ratio is 1.05.
In the case of `COc1ccc(C2CC(c3ccc([N+](=O)[O-])cc3)=NN2)cc1` (stereo not drawn), the fluorescence interference ratio was 0.645 (active).
On to `COc1cc(CN2CCN(Cc3cccc(F)c3)CC2)cc(OC)c1OC`, for which the fluorescence interference ratio is 1.09.
As for `Cc1ccc(NC(=O)c2ccc(NC(=O)c3ccc(Cl)cc3Cl)cc2)cc1`, the figure is 0.959; as for `COc1ccc(C(=O)/C=C/Nc2ccc(S(=O)(=O)N=C(N)N)cc2)cc1OC`, 0.963; as for `COc1ccc(NC(=O)c2cccc(Cl)c2Cl)cc1OC`, 0.784 (active).
Take `COc1ccc(C(=O)Nc2nc3ccc(C)cc3s2)cc1Br`: the fluorescence interference ratio is 1.23 (active).
In the case of `Cc1cccc(NC(=O)/C=C/c2ccc(F)cc2)c1` it was 0.934; in that of `O=C(CSc1ncc(-c2ccccc2)[nH]1)Nc1ccc(Br)cc1`, 0.959; in that of `Cc1ccc(C2Nc3ccccc3C(=O)N2c2ccccc2)cc1` (stereo not drawn), 0.912.
As to `CC(C)Oc1ccc(/C=C(/NC(=O)c2ccccc2)C(=O)Nc2ccccc2)cc1`, the fluorescence interference ratio was 1.01.
As to `COc1cc(NC(=O)c2cnn3c2NC(c2cccs2)CC3C(F)(F)F)c(OC)cc1Cl` (stereo not drawn), the fluorescence interference ratio was 0.659 (active).
For `Cc1nn(-c2ccc(I)cc2)c(C)c1-c1cccc([N+](=O)[O-])c1`, the fluorescence interference ratio is 0.947.
`COc1ccc(Br)cc1C(=O)Nc1cccc(-c2nc3ccccc3[nH]2)c1`: the fluorescence interference ratio is 0.978.
Consider `CC(C)COc1ccc(C(=O)Nc2cc([N+](=O)[O-])ccc2Cl)cc1`, for which the fluorescence interference ratio is 0.656 (active).
Take `O=C(/C=C/c1ccc(F)cc1)Nc1cccc(Cl)c1Cl`: the fluorescence interference ratio was 1.01.
Take `O=[N+]([O-])c1ccc(N2CCN(S(=O)(=O)c3ccccc3)CC2)cc1N1CCOCC1`: the fluorescence interference ratio is 1.11.
For `COCCOC(=O)c1c(C)oc2ccc(OCC(N)=O)cc12`, the fluorescence interference ratio was 1.05.
As for `CS(=O)(=O)N(CC(=O)N1CCOCC1)c1ccccc1Cl`, the figure is 0.989; as for `O=C(NC(NC(=O)C(c1ccccc1)c1ccccc1)c1ccc(F)cc1)C(c1ccccc1)c1ccccc1`, 1.07.
In the case of `Cc1cc(C)cc(N2C(=O)NC(=O)/C(=C\c3ccc(F)cc3)C2=O)c1` it was 1.02; in that of `CCCCOC(=O)CCN1C(=O)/C(=C/c2ccc3c(c2)OCO3)SC1=S`, 0.998.
In the case of `O=C(/C=C/c1cc2c(cc1Br)OCO2)c1ccc(Cl)cc1`, the fluorescence interference ratio is 1.06.

Values taken from PubChem BioAssay AID720488 (Milwaukee Institute for Drug Discovery, 2013).
